“And” between values parts separate entries of the source, which are not always exact repeats. Equal values may be shown once. About 2,000 (36%) of roughly 5,500 compounds were called active. Roughly 18% stayed inconclusive and do not appear here. Cut-off read from the data, not from the text of the source: active = normalized growth mostly below about 0.91 (no sharp cut-off); inconclusive = no clear call, values can overlap the other calls; inactive = mostly above about 0.92. The list shows a part of the results.
Test: chemical genetic growth profiling, strain panel (AID 1159580);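 note: tested at 20 µM; growth read once vehicle control cultures reached saturation at 30 °C; 1 = growth at the plate median or of vehicle wells; lower values mean less growth of the strain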
Settings: S. cerevisiae deletion strains, growth OD

Measured: normalized growth

COc1cc([C@@H]2c3cc4c(cc3[C@H](OC(C)=O)[C@H]3COC(=O)[C@H]23)OCO4)cc(OC)c1OC
inactive: locus YAL021C, strain ccr4, active compounds read low 0.992 | locus YAL026C, strain drs2, active compounds read low 1.01 | locus YAL030W, strain snc1, active compounds read low 0.999 | locus YBL061C, strain skt5, active compounds read low 1.01 | locus YBR009C, strain hhf1, active compounds read low 1.01 | locus YBR021W, strain FUR4, active compounds read low 0.956 | locus YBR023C, strain chs3, active compounds read low 1 | locus YBR171W, strain sec66, active compounds read low 1.02 | locus YBR229C, strain ROT2, active compounds read low 0.99 | locus YBR231C, strain swc5, active compounds read low 1 | locus YBR279W, strain paf1, active compounds read low 0.976 | locus YCL011C, strain gbp2, active compounds read low 1 | locus YCL016C, strain dcc1, active compounds read low 1.01 | locus YCL029C, strain bik1, active compounds read low 0.986 | locus YCL061C, strain MRC1, active compounds read low 1.01 | locus YCL069W, strain vba3, active compounds read low 0.999 | locus YCR088W, strain abp1, active compounds read low 1.01 | locus YDL005C, strain med2, active compounds read low 1.01 | locus YDL035C, strain GPR1, active compounds read low 1.02 | locus YDL040C, strain nat1, active compounds read low 0.996 | locus YDL074C, strain BRE1, active compounds read low 0.991 | locus YDL101C, strain DUN1, active compounds read low 0.998 | locus YDL134C, strain PPH21, active compounds read low 1.03 | locus YDL185W, strain tfp1, active compounds read low 0.983 | locus YDL192W, strain arf1, active compounds read low 1.01 | locus YDR001C, strain nth1, active compounds read low 0.999 | locus YDR069C, strain doa4, active compounds read low 1.02 | locus YDR101C, strain arx1, active compounds read low 0.996 | locus YDR137W, strain rgp1, active compounds read low 0.884 | locus YDR159W, strain sac3, active compounds read low 1.01 | locus YDR162C, strain NBP2, active compounds read low 1.02 | locus YDR195W, strain ref2 1 | locus YDR297W, strain sur2, active compounds read low 0.998 | locus YDR318W, strain mcm21, active compounds read low 0.987 | locus YDR334W, strain swr1, active compounds read low 1.01 | locus YDR335W, strain msn5, active compounds read low 0.998 | locus YDR388W, active compounds read low 0.98 | locus YDR392W, strain spt3, active compounds read low 1.01 | locus YDR502C, strain sam2, active compounds read low 0.989 | locus YEL003W, strain gim4, active compounds read low 1.01 | locus YEL037C, strain rad23, active compounds read low 1 | locus YEL061C, strain CIN8 (second series), active compounds read low 0.996 | locus YEL061C, strain CIN8, active compounds read low 1 | locus YER015W, strain faa2, active compounds read low 1.02 | locus YER016W, strain bim1, active compounds read low 1 | locus YER110C, active compounds read low 0.96 | locus YER111C, strain swi4, active compounds read low 1.01 | locus YER155C, strain BEM2 (second series), active compounds read low 1.04 | locus YER155C, strain BEM2, active compounds read low 0.983 | locus YER167W, strain BCK2, active compounds read low 0.998 | locus YFR010W, strain ubp6, active compounds read low 1 | locus YGL078C, strain dbp3, active compounds read low 0.971 | locus YGL086W, strain mad1, active compounds read low 0.997 | locus YGL167C, strain pmr1, active compounds read low 1.02 | locus YGL173C, strain kem1, active compounds read low 1.01 | locus YGL227W, strain vid30, active compounds read low 1 | locus YGL240W, strain doc1, active compounds read low 1.01 | locus YGL248W, strain PDE1, active compounds read low 0.996 | locus YGL253W, strain hxk2, active compounds read low 1.01 | locus YGR135W, strain pre9, active compounds read low 0.986 | locus YGR252W, strain gcn5, active compounds read low 0.983 | locus YHR013C, strain ard1, active compounds read low 0.988 | locus YHR027C, strain rpn1, active compounds read low 1 | locus YHR030C, strain SLT2, active compounds read low 0.996 and 0.987 | locus YHR079C, strain IRE1 (second series), active compounds read low 0.988 | locus YHR079C, strain IRE1, active compounds read low 0.98 | locus YHR094C, strain hxt1, active compounds read low 0.973 | locus YHR129C, strain ARP1, active compounds read low 1 | locus YHR142W, strain chs7, active compounds read low 0.996 | locus YHR200W, strain rpn10, active compounds read low 0.988 | locus YIL066C, strain RNR3, active compounds read low 1.01 | locus YIL073C, strain SPO22, active compounds read low 0.98 | locus YIL125W, strain kgd1, active compounds read low 0.987 | locus YIR030C, strain dcg1, active compounds read low 0.974 | locus YJL092W, strain hpr5, active compounds read low 1.01 | locus YJL095W, strain BCK1 (second series), active compounds read low 1 | locus YJL095W, strain BCK1, active compounds read low 1.01 and 1.04 | locus YJL115W, strain asf1, active compounds read low 1.01 | locus YJL129C, strain trk1, active compounds read low 1 | locus YJL134W, strain LCB3, active compounds read low 0.993 | locus YJL154C, strain vps35, active compounds read low 1.01 | locus YJL164C, strain tpk1, active compounds read low 1.01 | locus YJL166W, strain qcr8, active compounds read low 0.995 | locus YJL168C, strain set2, active compounds read low 0.977 | locus YJL187C, strain SWE1 (second series), active compounds read low 1 | locus YJL187C, strain SWE1, active compounds read low 0.99 | locus YJR043C, strain POL32, active compounds read low 1.03

— PubChem BioAssay AID1159580 (chemical genetic matrix, 2015)
